# Data as given in PubChem BioAssay AID720551 (National Center for Advancing Translational Sciences (NCATS), 2013).
# Among all 340,000 compounds or so, about 1,300 (0.38%) were called active. The sample as a whole holds a higher share of actives than the screen did. Values without a mark were called inactive.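 How the source made its calls: active means maximum activity change below -70%; inconclusive means maximum activity change between -70% and -50%; inactive means maximum activity change above -50%.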
# Target: Voltage-gated inwardly rectifying potassium channel KCNH2 (Homo sapiens) (UniProt Q12809)
# Assay: qHTS for Inhibitors of KCHN2 3.1: Wildtype qHTS
# Conditions: U2OS, BacMam KCNH2, thallium flux FluxOr; at 1.84 µM; hits give low values
# Text: Many antipsychotic drugs that inhibit the neurotransmitter dopamine also bind to hERG1 channel which might help explain their antipsychotic activity but also produces cardiac side effects. The discovery of the novel KCNH2 3.1 isoform offers a potential new target for the development of antipsychotic drugs without cardiac side effects. This proposal will use a high throughput thallium flux assay developed for KCNH2 to screen compounds that modulate the activity of KCNH2 3.1. The wild type KCNH2 channel will also be screened in parallel to help define the selective modulators of this KCNH2 3.1 potassium channel. The resulting compounds will be validated in electrophysiology experiments. The availability of animal models will allow future testing in vivo for effects on memory and other aspects of animal physiology linked with psychosis. NIH Chemical Genomics Center [NCGC] NIH Molecular Libraries Probe Centers Network [MLPCN] MLPCN Grant: MH096539 Assay Submitter (PI): James Barrow, Johns Hopkins University, Lieber Institute for Brain Development
# U2OS cells were resuspended in cell media containing 10% fetal calf serum (FCS) at a concentration of 2 million cells / mL. The solution was treated with the Wild-type virus at 2.03 x 10^8 / mL and allowed to incubate at room temperature in the dark. After 4 hours of incubation, DMEM + 10% fetal bovine serum (FBS) was added to the cell solution. Three microliter was then dispensed into a 1536 tissue culture treated black assay plates which were incubated overnight at 37 C. Two microliter of loading buffer (HBSS + HEPES + Red40 dye quencher + FluxOr dye) was added and the assay plates were incubated for 45 min at room temperature in the dark. […] A stimulation buffer was added to the plate and the second kinetic read (2 min) was obtained. The rate constant was calculated from the kinetic reads and normalized to the positive and negative DMSO controls.
# On the % scale 0 is the no-effect control and ±100 the full control effect.
# Voltage-gated inwardly rectifying potassium channel KCNH2 (Homo sapiens), sequence (Q12809 whole entry, looked up): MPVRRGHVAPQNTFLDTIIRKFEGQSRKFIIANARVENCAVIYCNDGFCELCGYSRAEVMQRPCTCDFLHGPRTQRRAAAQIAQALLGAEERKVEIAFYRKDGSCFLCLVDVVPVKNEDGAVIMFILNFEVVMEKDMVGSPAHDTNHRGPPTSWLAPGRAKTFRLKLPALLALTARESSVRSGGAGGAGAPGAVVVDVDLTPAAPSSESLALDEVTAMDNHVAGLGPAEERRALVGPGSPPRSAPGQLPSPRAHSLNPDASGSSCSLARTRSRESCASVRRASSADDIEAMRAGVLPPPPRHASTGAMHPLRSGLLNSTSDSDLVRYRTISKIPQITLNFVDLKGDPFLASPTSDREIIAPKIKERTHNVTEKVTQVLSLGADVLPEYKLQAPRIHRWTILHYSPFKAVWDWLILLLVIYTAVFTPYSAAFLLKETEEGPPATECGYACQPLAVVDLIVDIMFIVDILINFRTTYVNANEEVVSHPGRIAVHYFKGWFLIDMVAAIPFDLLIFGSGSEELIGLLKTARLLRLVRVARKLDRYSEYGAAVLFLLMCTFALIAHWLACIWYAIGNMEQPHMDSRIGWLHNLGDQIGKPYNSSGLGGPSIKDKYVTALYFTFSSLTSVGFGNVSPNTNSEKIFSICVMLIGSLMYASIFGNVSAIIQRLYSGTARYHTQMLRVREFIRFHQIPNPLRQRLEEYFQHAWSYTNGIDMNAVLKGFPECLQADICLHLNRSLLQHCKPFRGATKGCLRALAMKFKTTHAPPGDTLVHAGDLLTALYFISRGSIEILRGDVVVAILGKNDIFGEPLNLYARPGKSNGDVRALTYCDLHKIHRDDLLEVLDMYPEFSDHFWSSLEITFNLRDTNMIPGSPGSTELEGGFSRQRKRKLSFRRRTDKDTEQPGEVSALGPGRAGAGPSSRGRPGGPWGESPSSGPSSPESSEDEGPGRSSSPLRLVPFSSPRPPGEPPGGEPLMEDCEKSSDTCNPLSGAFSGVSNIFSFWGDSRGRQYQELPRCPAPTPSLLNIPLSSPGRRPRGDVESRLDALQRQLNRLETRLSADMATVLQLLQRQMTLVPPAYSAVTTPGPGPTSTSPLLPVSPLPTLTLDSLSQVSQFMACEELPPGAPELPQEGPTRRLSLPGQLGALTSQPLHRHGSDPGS
row,Compound,activity change
1,CC(C)NC(=O)Nc1ccc2c(c1)C(=O)N([C@H](C)CO)C[C@H](C)[C@@H](CN(C)Cc1ccc(C(F)(F)F)cc1)OCCCC[C@@H](C)O2,-10.8%
2,CCOc1ccc(CCNC(=O)COC(=O)c2ccc(C)c(S(=O)(=O)N3CCOCC3)c2)cc1OCC,-0.902%
3,O=C(O)c1c(NC(=O)N2CCCC2)sc2c1CCCC2,0.0561%
4,OCC1OC(n2cnc3c(N4CCCC4)ncnc32)C(O)C1O (stereo not drawn),-11.6%
5,OC(COc1ccc(CN2CCSCC2)cc1)CN1CCCCC1 (stereo not drawn),-2.59%
6,N#CC1(Nc2ccc3c4c(cccc24)CC3)CCCCC1,-12.6%
7,CCc1cc(C(=O)c2ccc(OC)cc2)c(NC(=O)CN2CCN(C)CC2)s1,-79.3% (active)
8,Cc1nn(-c2ccccc2)c2c1C(=O)NC(=O)C(C)(C)C2,-0.0713%
9,CCOCCCN(C)C1CCN(C(=O)c2oc3ccccc3c2NC(=O)COc2cccc(C)c2)CC1,-82.2% (active)
10,O=C(CN1C(=O)NC2(CCc3ccccc32)C1=O)NC1CCCCC1 (stereo not drawn),12.5%
11,CO/N=C/c1ccc(N2CCN(C(=O)c3cccc(Cl)c3)CC2)c([N+](=O)[O-])c1,-11.9%
12,COc1ccc(CN2CCN(Cc3ccc(OC)c(OC)c3OC)CC2)cc1,38.9%
13,COc1ccc(OC)c(CN2CCN(C(=O)CNC(=O)c3cc(C)cc(C)c3)CC2)c1,-138% (active)
14,CCOC(=O)C1(CCOc2ccccc2)CCN(Cc2ccc(C#CCCO)cc2)CC1,19.1%
15,Cc1ccc(Nc2nc(N)nc(CN3CCN(Cc4ccccc4)CC3)n2)cc1Cl,-75.8% (active)
16,C[C@@H]1CN([C@@H](C)CO)C(=O)CCCn2nncc2CO[C@H]1CN(C)C(=O)Nc1ccc(C(F)(F)F)cc1,-21.9%
17,C[C@@H]1Cn2cnc(C(=O)Nc3ccc(CNC(=O)OC(C)(C)C)cc3)c2C(=O)N1,1.51%
18,O=C(Nc1cccn(Cc2c(Cl)cccc2Cl)c1=O)c1ccc(Cl)cc1,-350% (active)
19,COc1cccc(CC2(CO)CCCN(Cc3nc(-c4cccs4)oc3C)C2)c1 (stereo not drawn),-11.7%
20,CC1CCc2[nH]c3ccc(C(=O)N(C)CC(=O)Nc4cccc(F)c4)cc3c2C1 (stereo not drawn),2.89%
21,CCOc1ccc(C2c3[nH]c4ccccc4c3CCN2Cc2cn(CC)nc2C)cc1 (stereo not drawn),23.4%
22,O=C(Nc1cccc(C(=O)O)c1)/C(=C\c1ccccc1)NC(=O)c1ccc(Br)o1,9.44%
23,CCc1ccc(NC(=O)CN2CCC(C(=O)c3ccc(OC)cc3)CC2)cc1,1.48%
